# Results reported in ChEMBL document CHEMBL1157539, “Thousands of chemical starting points for antimalarial lead identification” (Nature, 2010).
# Tested on: HepG2
# Assay: GSK_TCMDC: Percent inhibition of human HepG2 cell line. Test compounds present at 10uM.
# Type: functional
row,SMILES,Inhibition
1,Cl.O=C(/C=C/c1ccc(Cl)c(Cl)c1)N1CCC(CCN2CCC(c3c[nH]c4cnccc34)CC2)CC1,93%
2,O=C(Nc1ccc2c(c1)CN(Cc1ccc(N3CCCC3)o1)CCC2)c1ccoc1.O=CO,4%
3,CCCc1ccc(NC(=O)c2ccc(CN3CCCN(Cc4ccc(OC)cc4)CC3)cc2)cc1.O=C(O)C(F)(F)F,47%
4,Oc1ccc2[nH]c(-c3ccc(OC(F)(F)F)cc3)nc2c1CNC1CCCC1,32%
5,COc1ccc(CN(C)CC(O)COc2ccc(NC(=O)c3cccc4c(=O)c5cccc(OC)c5[nH]c34)cc2)cc1OC (stereo not drawn),72%
6,Cc1ccnc(NC(=O)c2cc(-c3cccc([N+](=O)[O-])c3)nc3onc(C)c23)c1,5%
7,CCN(CC)CCCC(C)Nc1c(-c2ccc(Br)cc2)cnc2ccccc12 (stereo not drawn),7%
8,CC(=O)N1N=C(c2ccc(Cl)cc2)Sc2c1nc(-c1ccccc1)n2C(C)=O,0%
9,CCc1cc2c(O)c([N+](=O)[O-])c(=O)oc2cc1OCCCCCOc1cc2oc(=O)c([N+](=O)[O-])c(O)c2cc1CC,11%
10,O=C(O)C(F)(F)F.O=C1CCCN1CCCNCc1ccc(-c2ccc(-c3nc4cc(F)ccc4[nH]3)s2)cc1,19%
11,CC(C)(C)Oc1ccc(CC2NC3(C(=O)N(Cc4ccc(C(C)(C)C)cc4)c4ccccc43)C3C(=O)N(c4ccc(Br)cc4)C(=O)C23)cc1 (stereo not drawn),24%
12,N#Cc1cc([N+](=O)[O-])ccc1-n1nc(-c2cccc(Cl)c2)n(CC2CCCO2)c1=S (stereo not drawn),0%
13,OCCN1CCN(C(=S)NC2CCCCC2)CC1,49%
